{
  "source": "PubChem BioAssay AID2284099",
  "about": "(EPA ToxCast)",
  "note": "Calls of active or inactive are those of the source. Rule for the calls: active = hit-call score of the fitted dose curve at least 0.9, where 1 is the maximum; inactive = score below 0.9.",
  "data": [
    {"target": "human JAK2 Tyrosine Kinase, JAK2 (gene 3717) (UniProt O60674)", "sequence (O60674 whole entry, looked up)": "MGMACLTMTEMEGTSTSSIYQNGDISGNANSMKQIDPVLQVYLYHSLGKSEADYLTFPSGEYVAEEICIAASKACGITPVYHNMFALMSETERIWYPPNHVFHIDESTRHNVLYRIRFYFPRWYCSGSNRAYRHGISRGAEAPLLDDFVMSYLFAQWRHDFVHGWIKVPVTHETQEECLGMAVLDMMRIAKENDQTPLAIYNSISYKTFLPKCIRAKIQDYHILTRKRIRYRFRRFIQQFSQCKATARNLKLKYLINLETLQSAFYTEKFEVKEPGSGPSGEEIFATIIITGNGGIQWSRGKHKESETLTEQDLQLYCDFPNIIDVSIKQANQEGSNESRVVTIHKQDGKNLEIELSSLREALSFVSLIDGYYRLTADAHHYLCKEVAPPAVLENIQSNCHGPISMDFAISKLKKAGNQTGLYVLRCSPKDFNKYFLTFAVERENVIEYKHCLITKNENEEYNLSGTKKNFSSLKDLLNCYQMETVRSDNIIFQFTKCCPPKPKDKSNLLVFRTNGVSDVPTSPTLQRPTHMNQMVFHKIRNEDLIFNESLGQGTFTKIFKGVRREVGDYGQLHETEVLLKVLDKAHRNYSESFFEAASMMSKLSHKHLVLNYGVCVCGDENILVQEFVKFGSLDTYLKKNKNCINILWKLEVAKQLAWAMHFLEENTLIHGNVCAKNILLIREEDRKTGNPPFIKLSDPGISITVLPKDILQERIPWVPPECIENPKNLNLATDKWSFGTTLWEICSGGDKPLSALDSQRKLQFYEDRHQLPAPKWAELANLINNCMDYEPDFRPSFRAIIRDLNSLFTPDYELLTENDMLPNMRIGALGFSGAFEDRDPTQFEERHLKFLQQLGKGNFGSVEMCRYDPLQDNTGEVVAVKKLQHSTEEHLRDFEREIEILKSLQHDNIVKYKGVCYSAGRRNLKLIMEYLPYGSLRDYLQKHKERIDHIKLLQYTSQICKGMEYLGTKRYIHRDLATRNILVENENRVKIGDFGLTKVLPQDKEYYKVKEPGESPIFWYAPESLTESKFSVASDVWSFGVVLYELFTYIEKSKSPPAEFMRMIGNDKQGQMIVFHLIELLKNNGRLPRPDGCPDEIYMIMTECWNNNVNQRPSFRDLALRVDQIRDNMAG", "experiment": "ERF_FR_ENZ_hJAK2: Eurofins (ERF) Enzymatic Radiometric [Km ATP] KinaseProfiler LeadHunter Assay for human JAK2 Tyrosine Kinase", "protocol": "ERF_FR_ENZ_hJAK2 is a biochemical, single-readout assay that uses extracted gene-proteins in a cell-free assay. Measurements were taken 1 hour after chemical dosing in a 96-well plate. See JAK2 Human TK Kinase Enzymatic LANCE Assay [Km ATP], Cerep.ERF_FR_ENZ_hJAK2 is an assay component calculated from the ERF_FR_ENZ_hJAK2 assay. It is designed to measure enzyme activity using a type of enzyme reporter as detected by fluorescence intensity with LANCE technology.Data from the assay component ERF_FR_ENZ_hJAK2 was analyzed at the assay endpoint, ERF_FR_ENZ_hJAK2, in the positive analysis fitting direction relative to DMSO as the negative control and baseline of activity. Using a type of enzyme reporter, loss-of-signal activity can be used to understand changes in enzymatic activity as they relate to gene JAK2. To generalize the intended target to other relatable targets, this assay endpoint is annotated to the kinase intended target family, where the subfamily is non-receptor tyrosine kinase.\nJAK2 (h) is incubated with 8 mM MOPS pH 7.0, 0.2 mM EDTA, 100 uM […], 10 mM MgAcetate and [gamma-33P]-ATP (specific activity and concentration as required). The reaction is initiated by the addition of the Mg/ATP mix. After incubation for 40 minutes at room temperature, the reaction is stopped by the addition of phosphoric acid to a concentration of 0.5%. […]", "values": [
      {"smiles": "O=C(/C=C/c1ccc(O)cc1)CC(=O)/C=C/c1ccc(O)cc1", "AC50": "2510 nM (active)"}
    ]}
  ]
}
